Source: PubChem BioAssay (EPA / NIEHS)
Calls of active or inactive are those of the source. How the source made its calls: active means hit-call score of the fitted dose curve at least 0.9, where 1 is the maximum; inactive means score below 0.9.

Test: ATG_M_32_CIS: Attagene CIS-FACTORIAL HepG2 Assay for M32 Transcription Factor (Internal Marker) (AID 2282949);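 further: background control marker of the multiplexed CIS panel rather than a real target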
Settings: HepG2 Attagene cis-factorial M32 reporter, mRNA; actives raise or lower the signal
Procedure, shortened: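 HepG2 human liver cells transiently transfected with cis-promoter-driven multiple reporter transcription units, dosed 24 h. Reporter mRNA quantified by RT-PCR, FAM-labelled primer extension, HpaI digest and capillary electrophoresis; bidirectional fit versus DMSO baseline.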

Row | Compound | outcome
1 | Cc1c(C(=O)O)c(O)cc2c1C(=O)c1c(O)c([C@@H]3O[C@H](CO)[C@@H](O)[C@H](O)[C@H]3O)c(O)c(O)c1C2=O | inactive
2 | Cc1cc(NC(=O)C(=O)O)cc(C)c1Oc1ccc(O)c2c1CCC2 | inactive
3 | CCCCCCCCCCO | inactive
4 | CCc1c(C(=O)NN2CCCCC2)nn(-c2ccc(Cl)cc2Cl)c1-c1ccc(Br)cc1 | inactive
5 | COc1cc(S(=O)(=O)O)c(C)cc1N=Nc1c(O)ccc2cc(S(=O)(=O)O)ccc12 | inactive
6 | CCOC(=O)C(C)(C)Oc1ccc(Cl)cc1 | inactive
7 | CN1CCN(Cc2cc(-c3ccc4[nH]c(=O)oc4c3)co2)[C@@H](c2ccc(F)cc2)C1 | inactive
8 | FC(F)(F)C(F)(F)C(F)(F)C(F)(F)C(F)(F)C(F)(F)CCI | inactive
9 | CNC(=O)[C@H]1O[C@@H](n2cnc3c(NCc4cc(Cl)ccc4OCc4cc(C)no4)ncnc32)[C@H](O)[C@@H]1N | inactive
10 | CCCCc1ccc2c(n1)[C@@H](c1ccc(OC)cc1C[C@H](C)C(=O)O)[C@H](C(=O)O)[C@H]2c1ccc2c(c1)OCO2 | inactive
11 | O=C(O)CCCCC(=O)O | inactive
12 | CCCCCCCCCCCC(=O)OC | inactive
13 | Cc1ccc(Cl)cc1 | inactive
14 | CC(CO)OC(C)CO (stereo not drawn) (tested in a mixture with another compound) | inactive
15 | COCCOCCOC | inactive
16 | CC(=O)OCCOCCOCCOC(C)=O | inactive
17 | COc1cc(-c2nc(NC(=O)c3cc4cc(C)cc(C)c4n3CC(=O)O)sc2CCC2CCCCC2)c(OC)cc1Cl | inactive
18 | O=C(O)Cc1ccccc1Nc1c(Cl)cccc1Cl | inactive
19 | Cc1ccccc1Cl | inactive
20 | Cc1nc(C)nc(N2C[C@@H](C)N(c3ccnc([C@@H](C)O)n3)[C@@H](C)C2)n1 | inactive
21 | NS(=O)(=O)c1cc2c(cc1Cl)NCNS2(=O)=O | inactive
22 | NC(=O)Cn1c(=O)cc(CCN2CCN(c3nccc4sccc34)CC2)c2ccc(F)cc21 | inactive
23 | Cc1cc(=O)[nH]c(=S)[nH]1 | inactive
24 | CCCCN(CCCC)CCCC | inactive
25 | Cc1nc(-c2ccc3c(c2)CCN(CCC2CCC(NC(=O)/C=C/c4ccc(F)cc4)CC2)CC3)no1 (stereo not drawn) | inactive
26 | COc1cc(/C=C/C(=O)CC(=O)/C=C/c2ccc(O)c(OC)c2)ccc1O | inactive
27 | O=c1[nH]cc(F)c(=O)[nH]1 | inactive
28 | CN[C@H]1CC[C@@H](c2ccc(Cl)c(Cl)c2)c2ccc(S(N)(=O)=O)cc21 | inactive
29 | Nc1nc(N)c2nc(CNc3ccc(C(=O)N[C@@H](CCC(=O)O)C(=O)O)cc3)cnc2n1 | inactive

Test: ATG_M_06_CIS: Attagene CIS-FACTORIAL HepG2 Assay for M06 Transcription Factor (Internal Marker) (AID 2282950)
Settings: HepG2 Attagene CIS-FACTORIAL M06 internal marker reporter; actives raise or lower the signal
Procedure, shortened: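 Fluorescence-labelled RT-PCR products from cis-promoter reporter units, cut with HpaI and resolved by capillary electrophoresis, give the signal. Cells are human HepG2, dosed for 24 h. Serves as background control, fitted relative to DMSO.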

Row | Compound | outcome
30 | Cc1c(C(=O)O)c(O)cc2c1C(=O)c1c(O)c([C@@H]3O[C@H](CO)[C@@H](O)[C@H](O)[C@H]3O)c(O)c(O)c1C2=O | inactive
31 | Cc1cc(NC(=O)C(=O)O)cc(C)c1Oc1ccc(O)c2c1CCC2 | inactive
32 | CCCCCCCCCCO | inactive
33 | CCc1c(C(=O)NN2CCCCC2)nn(-c2ccc(Cl)cc2Cl)c1-c1ccc(Br)cc1 | inactive
34 | COc1cc(S(=O)(=O)O)c(C)cc1N=Nc1c(O)ccc2cc(S(=O)(=O)O)ccc12 | inactive
35 | CCOC(=O)C(C)(C)Oc1ccc(Cl)cc1 | inactive
36 | CN1CCN(Cc2cc(-c3ccc4[nH]c(=O)oc4c3)co2)[C@@H](c2ccc(F)cc2)C1 | inactive
37 | FC(F)(F)C(F)(F)C(F)(F)C(F)(F)C(F)(F)C(F)(F)CCI | inactive
38 | CNC(=O)[C@H]1O[C@@H](n2cnc3c(NCc4cc(Cl)ccc4OCc4cc(C)no4)ncnc32)[C@H](O)[C@@H]1N | inactive
39 | CCCCc1ccc2c(n1)[C@@H](c1ccc(OC)cc1C[C@H](C)C(=O)O)[C@H](C(=O)O)[C@H]2c1ccc2c(c1)OCO2 | inactive
40 | O=C(O)CCCCC(=O)O | inactive
41 | CCCCCCCCCCCC(=O)OC | inactive
42 | Cc1ccc(Cl)cc1 | inactive
43 | CC(CO)OC(C)CO (stereo not drawn) (tested in a mixture with another compound) | inactive
44 | COCCOCCOC | inactive
45 | CC(=O)OCCOCCOCCOC(C)=O | inactive
46 | COc1cc(-c2nc(NC(=O)c3cc4cc(C)cc(C)c4n3CC(=O)O)sc2CCC2CCCCC2)c(OC)cc1Cl | inactive
47 | O=C(O)Cc1ccccc1Nc1c(Cl)cccc1Cl | inactive
48 | Cc1ccccc1Cl | inactive
49 | Cc1nc(C)nc(N2C[C@@H](C)N(c3ccnc([C@@H](C)O)n3)[C@@H](C)C2)n1 | inactive
50 | NS(=O)(=O)c1cc2c(cc1Cl)NCNS2(=O)=O | inactive
51 | NC(=O)Cn1c(=O)cc(CCN2CCN(c3nccc4sccc34)CC2)c2ccc(F)cc21 | inactive
52 | Cc1cc(=O)[nH]c(=S)[nH]1 | inactive
53 | CCCCN(CCCC)CCCC | inactive
54 | Cc1nc(-c2ccc3c(c2)CCN(CCC2CCC(NC(=O)/C=C/c4ccc(F)cc4)CC2)CC3)no1 (stereo not drawn) | inactive
55 | COc1cc(/C=C/C(=O)CC(=O)/C=C/c2ccc(O)c(OC)c2)ccc1O | inactive
56 | O=c1[nH]cc(F)c(=O)[nH]1 | inactive
57 | CN[C@H]1CC[C@@H](c2ccc(Cl)c(Cl)c2)c2ccc(S(N)(=O)=O)cc21 | inactive
58 | Nc1nc(N)c2nc(CNc3ccc(C(=O)N[C@@H](CCC(=O)O)C(=O)O)cc3)cnc2n1 | inactive
